The results in this text go back to ChEMBL document CHEMBL4808148, “HDAC6 screening dataset using tau-based substrate in an enzymatic assay yields selective inhibitors and activators” (2021).

Out of some 5,600 compounds screened, about 390 (7%) showed an effect of 50% or more. The sample as a whole holds a higher share of strong results than the screen did.

The target of the assay is T1, Protein deacetylase HDAC6 (Homo sapiens) (UniProt Q9UBN7).
T1 sequence (whole entry): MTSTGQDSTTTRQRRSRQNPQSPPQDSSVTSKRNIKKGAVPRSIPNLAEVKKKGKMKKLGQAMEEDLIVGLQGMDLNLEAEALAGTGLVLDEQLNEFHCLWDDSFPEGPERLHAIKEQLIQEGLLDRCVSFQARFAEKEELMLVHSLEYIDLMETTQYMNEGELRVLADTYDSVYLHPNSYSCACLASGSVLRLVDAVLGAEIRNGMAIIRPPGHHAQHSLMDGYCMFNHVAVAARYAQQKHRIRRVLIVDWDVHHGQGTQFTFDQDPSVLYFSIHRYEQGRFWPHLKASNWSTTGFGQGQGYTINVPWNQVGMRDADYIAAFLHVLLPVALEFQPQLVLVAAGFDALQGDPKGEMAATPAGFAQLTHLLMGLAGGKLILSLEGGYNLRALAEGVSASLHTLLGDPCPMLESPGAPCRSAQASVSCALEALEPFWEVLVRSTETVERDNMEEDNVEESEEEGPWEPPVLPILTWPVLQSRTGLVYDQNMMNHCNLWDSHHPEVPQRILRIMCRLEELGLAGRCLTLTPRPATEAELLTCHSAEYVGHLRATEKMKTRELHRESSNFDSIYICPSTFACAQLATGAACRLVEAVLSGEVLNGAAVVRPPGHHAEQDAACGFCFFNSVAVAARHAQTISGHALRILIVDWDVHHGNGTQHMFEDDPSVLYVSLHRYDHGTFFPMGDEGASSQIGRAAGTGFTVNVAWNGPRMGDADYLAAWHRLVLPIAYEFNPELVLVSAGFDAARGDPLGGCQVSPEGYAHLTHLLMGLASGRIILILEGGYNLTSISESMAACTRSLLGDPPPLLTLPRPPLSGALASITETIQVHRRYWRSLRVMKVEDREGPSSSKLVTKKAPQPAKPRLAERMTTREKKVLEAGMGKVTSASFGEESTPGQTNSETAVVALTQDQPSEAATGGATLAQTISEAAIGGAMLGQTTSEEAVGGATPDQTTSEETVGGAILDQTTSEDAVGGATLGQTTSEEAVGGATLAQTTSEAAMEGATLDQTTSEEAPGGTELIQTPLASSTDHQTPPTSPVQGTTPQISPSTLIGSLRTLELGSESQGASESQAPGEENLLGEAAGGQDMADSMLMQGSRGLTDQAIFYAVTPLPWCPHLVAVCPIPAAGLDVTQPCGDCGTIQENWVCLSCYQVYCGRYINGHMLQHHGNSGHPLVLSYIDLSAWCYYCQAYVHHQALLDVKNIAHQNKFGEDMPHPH
Conditions: at 10 µM.
Take `COc1cc(CN(CCN)C(=O)c2cccs2)ccc1OCc1ccccc1`: the inhibition is -2.87%.

For the molecule `FC(F)(F)c1ccccc1-c1cc(C(F)(F)F)c2[nH]c(C3=NOC4(CCCCC4)C3)nc2c1`, the inhibition came out at -8.26%.

With `Cc1ccc2nc(NCCN)c3ncc(C)n3c2c1`, the inhibition was 4.14%.

For `CN1CCCN=C1/C=C/c1cccs1`, the inhibition was found to be 82.3%.

As for `OCCN1CCN(CC/C=C2/c3ccccc3Sc3ccc(Cl)cc32)CC1`, the inhibition amounted to 89.6%.

In the case of `S=C(NCCc1ccccn1)Nc1ccc(Br)cn1`, the inhibition is 8.48%.

Turning to `Cc1nnc(C(C)C)n1[C@H]1C[C@H]2CC[C@@H](C1)N2CC[C@H](NC(=O)C1CCC(F)(F)CC1)c1ccccc1`, the inhibition is 25%.

For the molecule `CCc1cc2c(c(CC)n1)CCC(=O)N2Cc1ccc(-c2ccccc2-c2nnn[nH]2)cc1`, the inhibition was found to be 0.45%.

`CCCC1(CCC)CCC2(CCN(CCCN(CC)CC)C2)CC1`: the inhibition is -1.4%.

Take `CC(C)(C)c1ccc(NC(=O)N2CCN(c3ncccc3Cl)CC2)cc1`: the inhibition is 24.7%.

In the case of `Oc1nc(O)c2cn[nH]c2n1`, the inhibition turned out to be 9.68%.

`O=[N+]([O-])c1c(Nc2cc(F)cc(Cl)c2)ccc2nonc12`: the inhibition is 22.6%.

On to `O=C(O)[C@@H](S)[C@@H](S)C(=O)O`, for which the inhibition stood at 28.7%.

On to `COc1cccc(-c2cc(NCc3ccc4c(c3)OCO4)nc(N)n2)c1`, for which the inhibition is 68.7%.

As to `O=C(CN1CCNCC1)NC1CCCCC1`, the inhibition was determined as 18.3%.

Take `CCCCCCC[N+](CC)(CC)CCCCc1ccc(Cl)cc1`: the inhibition amounted to 11%.

For the molecule `CN1CCC(COc2cnc(-c3cccc(Cn4nc(-c5cccc(C#N)c5)ccc4=O)c3)nc2)CC1`, the inhibition was determined as 17.5%.

As to `CN(C)CCC1(c2ccc(Cl)cc2)Cc2ccccc2C(=O)O1` (racemic), the inhibition is 3.8%.

For the molecule `CC(C(=O)O)c1ccc(N2Cc3ccccc3C2=O)cc1` (stereo not given), the inhibition is 94.7%.

Turning to `O=C(O)c1ccccn1`, the inhibition is 12.2%.

For the molecule `C=CCNC(=O)c1cc([N+](=O)[O-])cc2c(=O)[nH]c(Nc3ccc(Cl)c(Cl)c3)nc12`, the inhibition is 17.8%.

`CNC(=O)c1ccc2c(c1)NC(=O)/C2=C(\Nc1cccc(CN(C)C)c1)c1ccccc1`: the inhibition amounted to 23.6%.

For the molecule `CC(O)C(N)C(=O)O` (stereo not given), the inhibition worked out at 8.96%.

With `CN1CCCN=C1/C=C/c1cccc(O)c1`, the inhibition came to 74.1%.

`O=C(NCCS(=O)(=O)c1ccc(C(F)(F)F)cn1)c1ccc(Cl)cc1`: the inhibition amounted to -5.62%.

Consider `CC[C@@H]1CN2C(=O)N(C)c3nc(-c4ccccc4)[nH]c3C2=N1`, for which the inhibition was -3.85%.

Turning to `CCc1cccc(CC)c1NC(=O)N1Cc2[nH]nc(NC(=O)c3ccc(N4CCN(C)CC4)cc3)c2C1`, the inhibition was 7.27%.

`C[C@H]1CC[C@H](n2c3cnccc3c3cnc(Nc4ccc5c(n4)CCN(C(=O)CO)C5)nc32)CC1`: the inhibition is -9.6%.

As to `CSc1cc2c(cc1C(F)(F)F)N(C(=O)Nc1cccnc1)CC2`, the inhibition is 19.3%.

As for `CCN(CC)CCCC(C)Nc1nc(C)cc(Nc2ccc3nc(C)cc(N)c3c2)n1` (stereo not given), the inhibition turned out to be -7.44%.

Regarding `NC(=O)C[C@H](N)C(=O)O`, the inhibition is 16.2%.

Consider `COc1cccc(-c2cc(=O)c3ccccc3o2)c1N`, for which the inhibition amounted to 97.4%.

Consider `Cc1c(F)cccc1NC(=O)Nc1ccc(Cl)c(S(=O)(=O)[C@H]2CCCNC2)c1O`, for which the inhibition was found to be 36.1%.

On to `CC(C)Nc1cccnc1N1CCN(C(=O)c2cc3cc(NS(C)(=O)=O)ccc3[nH]2)CC1`, for which the inhibition was determined as 51.2%.

For the molecule `COc1cc2nc(N3CCN(C(=O)C4COc5ccccc5O4)CC3)nc(N)c2cc1OC` (stereo not given), the inhibition was determined as 6.59%.

For `COc1cccc(OCCCN)c1-c1cc(Nc2cnc(C#N)cn2)n[nH]1`, the inhibition is -3.28%.

For the molecule `Cn1cc(C2=C(c3ccc(Cl)cc3Cl)C(=O)NC2=O)c2ccccc21`, the inhibition turned out to be -5.95%.

With `Cc1cc(C)c(S(=O)(=O)Nc2cccc(C(F)(F)F)c2)c(C)c1`, the inhibition was found to be 97.6%.

Regarding `Cc1cc(-c2nc3cc(F)ccc3s2)ccc1NC(=O)[C@@H](N)CCCCN`, the inhibition came out at 28.4%.

`CC(=O)NC(C(=O)O)C(C)(C)SN=O` (stereo not given): the inhibition stood at 2.51%.

For `C#Cc1cccc(Nc2ncnc3cc(OCCOC)c(OCCOC)cc23)c1`, the inhibition was 32.3%.

As for `COc1ccc(C(=O)/C(Cc2cc(OC)c(OC)c(OC)c2)=C(\C(=O)O)c2ccc3c(c2)OCO3)cc1`, the inhibition amounted to 26.5%.

With `Fc1ccc(CNc2ncnc3ccc(F)cc23)cc1`, the inhibition is -3.85%.

As to `C[C@H](NCc1ccc(OCc2cccc(F)c2)cc1)C(N)=O`, the inhibition amounted to 83.6%.

Consider `CN(C)CCn1cc(S(=O)(=O)c2cccc(F)c2)c2cccnc21`, for which the inhibition turned out to be 14.3%.

For the molecule `O=C1C(Cl)=C(NCCN2CCOCC2)C(=O)c2ncccc21`, the inhibition was determined as -2.93%.

In the case of `Cc1csc(NC(=O)CSc2ccc(-c3ccccc3)nn2)n1`, the inhibition amounted to 31.4%.

For the molecule `c1cn2cc(-c3ccc4cn[nH]c4c3)nc(Nc3ccc(N4CCOCC4)cc3)c2n1`, the inhibition was 20.2%.

For `N=C1NC(=O)/C(=C/c2ccc(O)cc2)S1`, the inhibition was 28.8%.

For `O=c1c(-c2ccc(O)cc2)coc2cc(O)cc(O)c12`, the inhibition was found to be 112%.
